Article PMC7862700, “An all-to-all approach to the identification of sequence-specific readers for epigenetic DNA modifications on cytosine”

How the values were obtained:
Test in all cases: DAPPL (digital affinity profiling via proximity ligation, sequencing); 10 mM Tris-HCl pH 7.5, 50 mM NaCl, 1 mM DTT, 4% glycerol, room temperature, 30 min; GST-TFs on glutathione beads, 16-mer random dsDNA library, 0.1% formaldehyde crosslink after washing; high values mean tight binding
Settings in all cases: protein: recombinant; tags: N-terminal GST; dsDNA, one strand shown
FLI1 = molecular target: T1, FLI1 (Homo sapiens, UniProt Q01543 1-452)
T1 sequence: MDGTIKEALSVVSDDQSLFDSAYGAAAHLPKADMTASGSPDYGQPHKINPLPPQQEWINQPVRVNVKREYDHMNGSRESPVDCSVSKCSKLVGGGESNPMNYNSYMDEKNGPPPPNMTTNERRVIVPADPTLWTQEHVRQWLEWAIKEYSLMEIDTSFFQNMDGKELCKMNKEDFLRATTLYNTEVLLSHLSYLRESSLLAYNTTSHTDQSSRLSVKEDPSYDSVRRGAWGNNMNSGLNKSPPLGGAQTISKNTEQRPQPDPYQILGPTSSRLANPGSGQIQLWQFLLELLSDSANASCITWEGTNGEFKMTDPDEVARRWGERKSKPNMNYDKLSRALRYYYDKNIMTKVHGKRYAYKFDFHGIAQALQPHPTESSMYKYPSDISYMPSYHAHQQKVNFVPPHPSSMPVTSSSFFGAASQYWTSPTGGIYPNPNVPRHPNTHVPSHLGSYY
In short: (§1)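 Binding signal is each hexamer's read frequency for a factor divided by its frequency in the tag-only sample. The factors were GST-fused human transcription factors from yeast, captured on glutathione beads, DNA-barcoded and pooled with that sample. Pools were incubated with 200 nmole of a random double-stranded 16-mer DNA library in Tris/NaCl/DTT/glycerol buffer at room temperature for 30 min, then washed, crosslinked with 0.1% formaldehyde, proximity-ligated with BsaI/T4 ligase (1 h, 37 °C), PCR-amplified and sequenced on an Illumina NextSeq500.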

ELK1 = molecular target: T2, ELK1 (Homo sapiens, UniProt P19419 1-428)
T2 sequence: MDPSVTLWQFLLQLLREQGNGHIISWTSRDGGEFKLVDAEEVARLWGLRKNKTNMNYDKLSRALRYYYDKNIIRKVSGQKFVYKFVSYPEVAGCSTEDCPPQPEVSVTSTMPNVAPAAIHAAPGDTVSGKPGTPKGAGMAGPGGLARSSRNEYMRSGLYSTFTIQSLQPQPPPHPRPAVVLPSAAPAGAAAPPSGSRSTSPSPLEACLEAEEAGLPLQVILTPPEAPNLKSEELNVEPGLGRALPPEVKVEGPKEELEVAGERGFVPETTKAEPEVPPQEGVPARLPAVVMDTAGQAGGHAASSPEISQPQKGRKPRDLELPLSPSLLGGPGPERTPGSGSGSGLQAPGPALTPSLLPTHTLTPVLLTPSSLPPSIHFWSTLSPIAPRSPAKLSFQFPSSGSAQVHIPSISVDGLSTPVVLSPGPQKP
In short: as §1

GABPA = molecular target: T3, GABPA (Homo sapiens, UniProt Q06546 1-454)
T3 sequence: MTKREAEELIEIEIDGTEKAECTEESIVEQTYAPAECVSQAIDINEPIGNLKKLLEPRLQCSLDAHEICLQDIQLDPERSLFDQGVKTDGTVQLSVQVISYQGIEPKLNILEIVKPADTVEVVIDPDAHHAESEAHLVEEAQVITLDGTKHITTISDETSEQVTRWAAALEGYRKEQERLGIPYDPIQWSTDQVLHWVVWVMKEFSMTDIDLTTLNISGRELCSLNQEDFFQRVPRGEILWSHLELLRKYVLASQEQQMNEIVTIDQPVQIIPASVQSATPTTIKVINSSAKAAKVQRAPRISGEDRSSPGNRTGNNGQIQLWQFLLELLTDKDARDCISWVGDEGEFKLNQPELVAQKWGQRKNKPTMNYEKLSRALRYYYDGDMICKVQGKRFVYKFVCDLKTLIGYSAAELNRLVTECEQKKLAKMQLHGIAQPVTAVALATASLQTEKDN
In short: as §1

ERG = molecular target: T4, ERG (Homo sapiens, UniProt P11308 1-479)
T4 sequence: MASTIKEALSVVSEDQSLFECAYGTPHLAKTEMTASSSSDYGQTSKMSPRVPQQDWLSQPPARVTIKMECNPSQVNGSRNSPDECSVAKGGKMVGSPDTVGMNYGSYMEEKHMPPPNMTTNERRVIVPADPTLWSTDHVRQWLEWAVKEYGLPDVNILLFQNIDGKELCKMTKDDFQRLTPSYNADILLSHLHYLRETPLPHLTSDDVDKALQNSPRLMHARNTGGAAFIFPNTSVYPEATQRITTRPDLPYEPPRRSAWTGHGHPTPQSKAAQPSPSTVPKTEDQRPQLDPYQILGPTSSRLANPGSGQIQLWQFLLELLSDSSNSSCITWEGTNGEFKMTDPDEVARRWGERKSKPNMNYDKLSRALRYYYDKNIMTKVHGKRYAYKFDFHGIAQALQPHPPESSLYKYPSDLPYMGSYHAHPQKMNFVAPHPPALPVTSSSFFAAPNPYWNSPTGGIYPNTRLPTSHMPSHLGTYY
In short: as §1

ELF1 = ELF1 (Homo sapiens, UniProt P32519 1-619)
Chain of ELF1 (P32519 whole entry): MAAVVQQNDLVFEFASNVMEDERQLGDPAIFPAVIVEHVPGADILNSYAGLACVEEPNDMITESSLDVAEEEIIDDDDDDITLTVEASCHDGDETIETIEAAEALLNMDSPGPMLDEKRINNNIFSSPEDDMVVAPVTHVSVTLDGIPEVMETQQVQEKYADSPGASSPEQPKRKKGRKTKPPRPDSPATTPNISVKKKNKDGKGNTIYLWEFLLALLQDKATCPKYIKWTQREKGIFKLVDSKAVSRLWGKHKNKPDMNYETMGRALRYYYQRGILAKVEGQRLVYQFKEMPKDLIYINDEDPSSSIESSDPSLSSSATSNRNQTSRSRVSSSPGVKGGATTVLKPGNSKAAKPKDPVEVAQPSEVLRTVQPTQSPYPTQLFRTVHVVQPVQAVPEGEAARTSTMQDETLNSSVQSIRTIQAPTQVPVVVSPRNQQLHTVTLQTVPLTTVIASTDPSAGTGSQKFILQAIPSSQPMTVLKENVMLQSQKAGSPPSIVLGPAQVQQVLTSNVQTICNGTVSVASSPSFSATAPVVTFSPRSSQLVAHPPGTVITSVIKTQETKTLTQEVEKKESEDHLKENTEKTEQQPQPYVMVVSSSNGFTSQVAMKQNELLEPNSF
In short: as §1

EHF = molecular target: T5, EHF (Homo sapiens, UniProt Q9NZC4 1-300)
T5 sequence: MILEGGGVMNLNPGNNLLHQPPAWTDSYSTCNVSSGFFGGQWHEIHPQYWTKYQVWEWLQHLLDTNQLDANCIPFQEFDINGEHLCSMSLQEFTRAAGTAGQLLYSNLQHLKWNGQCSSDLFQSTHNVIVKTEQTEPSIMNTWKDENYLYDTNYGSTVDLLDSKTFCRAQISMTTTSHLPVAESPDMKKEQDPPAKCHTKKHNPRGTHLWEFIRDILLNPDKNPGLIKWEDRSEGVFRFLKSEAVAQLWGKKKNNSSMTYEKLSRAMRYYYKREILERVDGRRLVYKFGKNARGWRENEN
In short: as §1

SPI1 = SPI1 (Homo sapiens, UniProt P17947 1-270)
In short: as §1

SPIB = SPIB (Homo sapiens, UniProt Q01892 1-262)
Chain of SPIB (Q01892 whole entry): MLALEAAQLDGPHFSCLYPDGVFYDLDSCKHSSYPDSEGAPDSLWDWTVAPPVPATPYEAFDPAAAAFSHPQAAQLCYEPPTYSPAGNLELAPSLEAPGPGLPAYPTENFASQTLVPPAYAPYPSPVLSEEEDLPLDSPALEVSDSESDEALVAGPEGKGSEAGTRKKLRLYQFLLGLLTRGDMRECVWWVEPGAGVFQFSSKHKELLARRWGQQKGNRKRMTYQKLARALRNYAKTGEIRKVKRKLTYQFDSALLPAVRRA
In short: as §1

ELK3 = molecular target: T6, ELK3 (Homo sapiens, UniProt P41970 1-407)
T6 sequence: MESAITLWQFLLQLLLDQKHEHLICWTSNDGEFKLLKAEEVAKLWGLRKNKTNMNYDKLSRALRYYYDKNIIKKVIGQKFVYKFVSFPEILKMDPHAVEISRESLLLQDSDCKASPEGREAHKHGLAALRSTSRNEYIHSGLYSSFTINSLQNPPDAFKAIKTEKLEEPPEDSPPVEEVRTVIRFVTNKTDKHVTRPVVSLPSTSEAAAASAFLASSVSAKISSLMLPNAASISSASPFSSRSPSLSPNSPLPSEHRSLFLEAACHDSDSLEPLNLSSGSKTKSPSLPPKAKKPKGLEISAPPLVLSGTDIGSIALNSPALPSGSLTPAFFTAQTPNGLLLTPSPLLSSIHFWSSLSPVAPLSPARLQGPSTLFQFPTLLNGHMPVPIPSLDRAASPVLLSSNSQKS
In short: as §1

| Sequence | binding signal (FLI1) | binding signal (ELK1) | binding signal (GABPA) | binding signal (ERG) | binding signal (ELF1) | binding signal (EHF) | binding signal (SPI1) | binding signal (SPIB) | binding signal (ELK3) |
| --- | --- | --- | --- | --- | --- | --- | --- | --- | --- |
| ATCCGA | 1.1 fold enrichment (6-mer frequency, TF over GST control) | 1.17 fold enrichment (6-mer frequency, TF over GST control) | 1.2 fold enrichment (6-mer frequency, TF over GST control) | 1.31 fold enrichment (6-mer frequency, TF over GST control) | 1.15 fold enrichment (6-mer frequency, TF over GST control) | 1.17 fold enrichment (6-mer frequency, TF over GST control) | 1.08 fold enrichment (6-mer frequency, TF over GST control) | 1.32 fold enrichment (6-mer frequency, TF over GST control) | 1.32 fold enrichment (6-mer frequency, TF over GST control) |
| CGACGT | 1.23 fold enrichment (6-mer frequency, TF over GST control) | 1.09 fold enrichment (6-mer frequency, TF over GST control) | 1.22 fold enrichment (6-mer frequency, TF over GST control) | 1.06 fold enrichment (6-mer frequency, TF over GST control) | 1.11 fold enrichment (6-mer frequency, TF over GST control) | 1.14 fold enrichment (6-mer frequency, TF over GST control) | 1.08 fold enrichment (6-mer frequency, TF over GST control) | 1 fold enrichment (6-mer frequency, TF over GST control) | 1.07 fold enrichment (6-mer frequency, TF over GST control) |
| TGCACG | 1.12 fold enrichment (6-mer frequency, TF over GST control) | 1.06 fold enrichment (6-mer frequency, TF over GST control) | 1.18 fold enrichment (6-mer frequency, TF over GST control) | 1.03 fold enrichment (6-mer frequency, TF over GST control) | 1.16 fold enrichment (6-mer frequency, TF over GST control) | 1.22 fold enrichment (6-mer frequency, TF over GST control) | 1.12 fold enrichment (6-mer frequency, TF over GST control) | 1.23 fold enrichment (6-mer frequency, TF over GST control) | 1.15 fold enrichment (6-mer frequency, TF over GST control) |
| AATGAA | 1.11 fold enrichment (6-mer frequency, TF over GST control) | 1.1 fold enrichment (6-mer frequency, TF over GST control) | 1.22 fold enrichment (6-mer frequency, TF over GST control) | 1.21 fold enrichment (6-mer frequency, TF over GST control) | 1.15 fold enrichment (6-mer frequency, TF over GST control) | 1.18 fold enrichment (6-mer frequency, TF over GST control) | 1.24 fold enrichment (6-mer frequency, TF over GST control) | 1.2 fold enrichment (6-mer frequency, TF over GST control) | 1.26 fold enrichment (6-mer frequency, TF over GST control) |
| AAGCAC | 1.14 fold enrichment (6-mer frequency, TF over GST control) | 1.14 fold enrichment (6-mer frequency, TF over GST control) | 1.15 fold enrichment (6-mer frequency, TF over GST control) | 1.19 fold enrichment (6-mer frequency, TF over GST control) | 1.18 fold enrichment (6-mer frequency, TF over GST control) | 1.07 fold enrichment (6-mer frequency, TF over GST control) | 1.18 fold enrichment (6-mer frequency, TF over GST control) | 1.18 fold enrichment (6-mer frequency, TF over GST control) | 1.31 fold enrichment (6-mer frequency, TF over GST control) |
| TCCACG | 1.09 fold enrichment (6-mer frequency, TF over GST control) | 1.08 fold enrichment (6-mer frequency, TF over GST control) | 1.2 fold enrichment (6-mer frequency, TF over GST control) | 1.09 fold enrichment (6-mer frequency, TF over GST control) | 1.09 fold enrichment (6-mer frequency, TF over GST control) | 1.06 fold enrichment (6-mer frequency, TF over GST control) | 1.06 fold enrichment (6-mer frequency, TF over GST control) | 1.11 fold enrichment (6-mer frequency, TF over GST control) | 1.14 fold enrichment (6-mer frequency, TF over GST control) |
| GTATGC | 1.22 fold enrichment (6-mer frequency, TF over GST control) | 1.24 fold enrichment (6-mer frequency, TF over GST control) | 1.17 fold enrichment (6-mer frequency, TF over GST control) | 1.11 fold enrichment (6-mer frequency, TF over GST control) | 1.2 fold enrichment (6-mer frequency, TF over GST control) | 1.14 fold enrichment (6-mer frequency, TF over GST control) | 1.23 fold enrichment (6-mer frequency, TF over GST control) | 1.2 fold enrichment (6-mer frequency, TF over GST control) | 1.13 fold enrichment (6-mer frequency, TF over GST control) |
| CTGCCC | 1.31 fold enrichment (6-mer frequency, TF over GST control) | 1.29 fold enrichment (6-mer frequency, TF over GST control) | 1.29 fold enrichment (6-mer frequency, TF over GST control) | 1.36 fold enrichment (6-mer frequency, TF over GST control) | 1.32 fold enrichment (6-mer frequency, TF over GST control) | 1.46 fold enrichment (6-mer frequency, TF over GST control) | 1.27 fold enrichment (6-mer frequency, TF over GST control) | 1.19 fold enrichment (6-mer frequency, TF over GST control) | 1.1 fold enrichment (6-mer frequency, TF over GST control) |
